Hit rate of the full screen: of about 260,000 compounds, about 1,500 (0.58%) were called active. Another 5% or so got no clear call; they are omitted.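 The calls were made as follows: active = inhibition above a set limit at one or more doses, reproduced on every date tested; inconclusive = results disagree between test dates, or hit never tested in dose response; inactive = the rest.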 Only a sample is shown. Potency and affinity values are given separately.
Each compound was assayed against Virion infectivity factor (Human immunodeficiency virus type 1 group M subtype B (isolate BH10)) + Virion infectivity factor (Human immunodeficiency virus type 1 group M subtype B (isolate BRU/LAI)) + Virion infectivity factor (Human immunodeficiency virus type 1 group M subtype B (isolate PCV12)) + Virion infectivity factor (Human immunodeficiency virus type 1 group M subtype B (isolate HXB2)) + DNA dC->dU-editing enzyme APOBEC-3G (Homo sapiens) (UniProt P69720+P69721+P69722+P69723+Q9HC16) (assay: inhibitors of Vif binding to APOBEC3G peptide, primary screen, biochemical, TR-FRET, GST-Vif 1-94, biotin-A3G peptide, dose response retest (AID 1117319;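 also: Vif residues 1-94 fused to GST binding biotinylated APOBEC3G peptide 110-148; 0% = full assay without inhibitor and 100% = GST in place of GST-Vif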)). Details: hits give high values.

inhibition, inactive:
COc1ccc(C(=O)O/N=C(\N)c2ccccc2)c(OC)c1 2.57%
O=C1NC2(CCCCC2)C(=O)N1Cc1cc(=O)n2ccsc2n1 -0.24%
CC(C(=O)NCc1ccc2c(c1)OCO2)c1ccc([N+](=O)[O-])cc1 (centres undefined) 6.03%
Nc1nc(SCc2ccccc2)c2[nH]cnc2n1 -9.37%
CNc1ncnc(Sc2nc(N)nc3nc[nH]c23)c1[N+](=O)[O-] 16.1%
CC1(C)C2C(Cl)(Cl)C2(C)c2ccccc2N1C=O (centres undefined) -2.3%
COc1ccc(-c2nc3ccccc3n2OCC(=O)O)cc1 15.9%
COc1ccc(-c2nc3ccccc3n2OC(C)C(=O)O)cc1 (centres undefined) -3.4%
Cn1[nH]c(C(F)(F)F)c(C=NCc2ccc(Cl)cc2)c1=O -4.02%
COc1cccc(-c2cc3c(=O)n(-c4ccccc4)c(=S)[nH]c3s2)c1 -16.9%
Cc1c(C)n2c3c(cccc13)CC2 3.05%
O=C(Nc1ccccc1)c1cccc(C(F)(F)F)c1 0.71%
O=C(c1ccccc1)c1ccc2nc(-c3ccco3)c(-c3ccco3)nc2c1 3.26%
O=C(Nc1cccc(-c2nnc(-c3ccco3)o2)c1)c1ccccc1 -5.38%
CC(=O)c1ccc(NC(=O)c2cccc(NC(=O)c3ccccc3)c2)cc1 -13.5%
O=C(Nc1cccc(C(F)(F)F)c1)c1ccco1 -3.65%
O=C(Nc1ccc(N2CCOCC2)cc1)c1ccc2nc(-c3ccco3)c(-c3ccco3)nc2c1 10.5%
COc1ccc2cc(C3=CC(=O)CC(C)(C)C3=O)ccc2c1 4.18%
Cc1cc(C)nc(-n2ncc3c2CCCC3=O)n1 -7.41%
COc1ccc([C@@H]2C[C@H]3[C@@H](CN2S(=O)(=O)c2ccccc2)C(=O)C[C@@H](c2ccccc2F)N3S(=O)(=O)c2ccc(C)cc2)cc1 -4.64%
CC1CCOC2(O1)C(=O)N(CN1CCN(c3cccc(Cl)c3)CC1)c1ccccc12 (centres undefined) 16.9%
Cc1ccc(Nc2nc(=O)[nH]nc2C)cc1 23.2%
COCCNC(C(=O)Nc1ccc([N+](=O)[O-])cc1Br)c1ccccc1 (centres undefined) -2.09%
Cc1noc(NS(=O)(=O)c2ccc(NC(=O)CCCOc3ccc(Cl)cc3Cl)cc2)c1C 2.83%
C=CCSc1nnc(NC(=O)CSc2ccccn2)s1 -2.29%
Cc1nnc(NC(=O)CSc2nnc(NC(=O)C(C)(C)C)s2)s1 22.2%
C#CCOCCOCCOCCNc1nc(N2CCN(C(=O)[C@H](Cc3ccc(O)cc3)n3cc([C@@H](N)C(C)CC)nn3)CC2)nc(N2CCN(C(=O)[C@H](CCCCN)n3cc([C@@H](N)CO)nn3)CC2)n1 (some centres undefined) -12.6%
O=C(COc1c(F)c(F)cc(F)c1F)NNC(=O)CC1CCS(=O)(=O)C1 (centres undefined) -4.18%
CC1CN(S(=O)(=O)c2cccc(C(=O)OCC(=O)NCc3ccccc3)c2)CC(C)O1 (centres undefined) -6.28%
COc1ccc(N2C(=O)c3ccccc3NC2c2ccccc2O)cc1 (centres undefined) -3.39%
Cc1ccc(N2C(=O)c3ccccc3C2C(=O)c2cc(C)ccc2O)cc1 (centres undefined) 30.2%
CC(=O)SC1CC(=O)N(c2ccc(C(C)(C)C)cc2)C1=O (centres undefined) -11.1%
CCc1nc2ccc(C(=O)NCCc3ccc(OC)c(OC)c3)cc2nc1CC 0.19%
O=C(NCc1ccccn1)c1ccc(=O)oc1 11.6%
O=C(NCCc1ccccc1)c1coc(=O)c(Br)c1 -22.2%
COc1ccc(CCNC(=O)c2cc(-c3ccco3)on2)cc1OC -1.47%
O=C(NCc1ccccn1)c1ccc(NC(=O)c2ccco2)cc1 1.9%
COc1ccc(C(=O)NCc2ccccn2)cc1 19.1%
O=C(NCCc1ccccc1)c1cc(-c2ccco2)on1 25.6%
O=C(NCCc1ccccc1)c1ccc2nccnc2c1 28.7%
CCN(Cc1ccc(NC(C)=O)cc1)CC1CCCN(CCc2cccc(OC)c2)C1 (centres undefined) 3.62%
O=C(Cn1nnc(-c2ccccc2Cl)n1)Nc1cccc(S(=O)(=O)N2CCCC2)c1 -4.6%
COC(=O)c1ccccc1NC(=O)Nc1ccc(Cl)cn1 -0.47%
O=C(NCc1ccccc1)c1ccc2nccnc2c1 -2.53%
CCc1nc2ccc(C(=O)NCc3ccccc3)cc2nc1CC 13.9%
CC(C(=O)N1CCN(c2ccc(Cl)cc2)CC1)c1ncc(C(F)(F)F)cc1Cl (centres undefined) -3.01%
Cc1ccc(S(=O)(=O)NCc2nnc(SCC(=O)Nc3cccc(C)c3C)n2C)cc1 -1.43%
NS(=O)(=O)c1ccc(NC(=O)NC2CCCCC2)cc1 1.56%
CSc1oc(-c2ccco2)nc1S(=O)(=O)c1ccc(F)cc1 9.31%
CSc1oc(-c2ccco2)nc1S(=O)(=O)c1ccc(Br)cc1 6.37%
Cc1ccc2nc3sc(C(=O)Nc4ccc(N5CCOCC5)cc4)c(N)c3cc2c1 12.2%
NC(=O)c1ccc(OCC(F)(F)F)nc1 -12.4%
O=C(NC(=S)N1CCN(c2ccc([N+](=O)[O-])cc2)CC1)c1ccccc1Cl 0.79%
C[C@@H]1CCCCO[C@H](CN(C)C(=O)Nc2cccc3ccccc23)[C@@H](C)CN([C@H](C)CO)C(=O)c2cc(N(C)C)ccc2O1 4.84%
Cc1c(/C=N/Nc2ccc(F)cc2)c(O)n(C)c(=O)c1C#N 12.3%
CC(=O)N=Cc1c(C)c(C#N)c(=O)n(C)c1O 6.56%
O=C(C1CCN(S(=O)(=O)c2ccc3c(c2)OCCO3)CC1)N1CCc2ccccc21 24.2%
CNS(=O)(=O)c1cc(O)c2c(S(=O)(=O)NC)cccc2c1 1.99%
Oc1ccc(Cl)cc1N=Nc1ccccc1 0.9%
COc1ccccc1C(=O)NCCC(=O)Nc1ccc(S(=O)(=O)N2CC(C)CC(C)C2)cc1 (centres undefined) -5.91%
CC(C)OC(=O)CSc1nnc(Cc2ccccc2)n1C 1.42%
O=C(O)c1cc(-c2ccccn2)n[nH]1 -8.59%
Cc1cc([N+](=O)[O-])cc2ncccc12 22.2%
O=[N+]([O-])c1ccc(Cl)c2c1C1C=CCC1C(c1ccccn1)N2 (centres undefined) -2.51%
O=C(O)c1ccc2c(c1)C1C=CCC1C(c1cc3c(cc1Br)OCO3)N2 (centres undefined) -3.12%
CC1(C)CC(=O)C2=C(C1)Nc1cc(C(=O)c3ccccc3)ccc1NC2c1ccccn1 (centres undefined) 1.75%
CN(C)C(=O)c1ccc2c(c1)C1C3CCC(C3)C1C(c1ccccc1)N2 (centres undefined) -2.04%
COc1ccc(OC)c(C2Nc3c(Cl)ccc(C(=O)O)c3C3C=CCC32)c1 (centres undefined) -11.5%
Cc1ccc([N+](=O)[O-])cc1S(=O)(=O)Nc1ccccn1 11.9%
Cc1c(CNCCc2ccccc2Cl)c(C(=O)O)c(C)n1-c1ccccc1 -7.23%
Cc1ccc(C(=O)NC(=S)Nc2cccc(-c3nc4ccccc4s3)c2)cc1 9.8%
CSCCC(NS(=O)(=O)c1ccccc1F)C(=O)NCC(C)(C)N1CCOCC1 (centres undefined) 1.29%
O=C(OCc1nc2ccsc2c(=O)[nH]1)c1ccc(Cl)s1 11.9%
CCCCN(C(=O)C(C)(C)Oc1ccc(Cl)cc1)c1c(N)n(CCC)c(=O)[nH]c1=O -3.39%
CC(C)CN(CC(C)C)C(=O)Nc1cccc([N+](=O)[O-])c1 0.14%
CCC(C)NC(=O)CSc1nnc(-c2cc(OC)c(OC)c(OC)c2)c(-c2cc(OC)c(OC)c(OC)c2)n1 (centres undefined) 2.7%
NC(=O)NC(=O)CN1C(=O)NC2(CCOc3ccccc32)C1=O (centres undefined) 5.28%
N=C1C(c2ccccc2)=C(O)CN1c1cccc(O)c1 10.9%
O=C1CSc2ccc(C(=O)O)cc2N1 10.3%
COC(=O)c1ccc(C2Nc3ccc(/C(C)=N/NC(=O)C(OC)c4ccccc4)cc3C3C=CCC32)cc1 (centres undefined) 11.3%
CC1Cc2cc(C(=O)O)ccc2O1 (centres undefined) -3.49%
Cc1ccc2c(c1)[C@H]1OCC[C@H]1[C@@H](c1ccncc1)N2 27.8%
CCc1ccc2oc(=O)cc(CN3CCN(CCO)CC3)c2c1 4.78%
CC/C(=N\Nc1ccc([N+](=O)[O-])cc1[N+](=O)[O-])c1ccc(O)cc1 -6.92%
COc1ccc(-c2nn3c(-c4ccccn4)nnc3s2)cc1OC 12.7%
COc1cccc(-c2nnc3sc(-c4ccccn4)nn23)c1 -11.4%
COC(=O)c1cc(C)ccc1/C=C1/Cc2c(C)cc(C)cc2C1=O -4.06%
CC1CC1C(=O)OCC(=O)Nc1ncc(Cl)cc1Cl (centres undefined) 6.04%
CCCc1cc(=O)n2[nH]c(C)c(-c3ccccc3OC)c2n1 -0.45%
CCc1cc(=O)n2[nH]c(C)c(-c3ccc(OC)cc3)c2n1 -3.08%
COc1ccc(S(=O)(=O)N2CCC(C(=O)NCCC(=O)NCc3cccnc3)CC2)cc1 -0.14%
Cc1noc(C)c1CCC(=O)Nc1cc(C(=O)O)ccc1Cl 4.29%
Cc1ccc(NC(=O)CN2C(=O)N/C(=C/c3ccc(C)o3)C2=O)cc1 30.9%
Cc1ccc(NC(=O)CN2C(=O)N/C(=C/c3ccc4c(c3)OCCO4)C2=O)cc1 -0.54%

— PubChem BioAssay AID1117319 (Southern Research Institute, 2015)
